A selection: hits, their analogues and other compounds. The true share with any hit is near 14%.
Shiga toxin inh: A qHTS for Small Molecule Inhibitors of Shiga Toxin; Vero cells, Shiga toxin protein synthesis inhibition reporter; inhibition, % at 38.7 µM; 9.2% of 290,000 active; in the data active means inhibition mostly above about 28%, no sharp cut-off; inactive means mostly below about 43%
FBPA Giardia inh: qHTS Assay for Inhibitors of Fructose-1,6-bisphosphate Aldolase from Giardia Lamblia; A8B2U2; purified Giardia FBPA; Potency, µM (titrated, usually from 59.6 µM), most hits filed as inhibitors; 0.71% of 290,000 active; AID 2451, 2010; further: nearly all actives have a fitted effect of over 55% in size
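40 nM FBPA preincubated 10 min at RT with compound (up to 57.5 uM final), then substrate plus GAPDH/TPI/NAD/arsenate coupling and diaphorase/resazurin added. Fluorescence read after 20 min at RT, 525/598 nm.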
NS1 function inh: qHTS Assay for Inhibitors of Influenza NS1 Protein Function | 0.4% of 270,000 active | AID 2326, 2010 | Potency, µM (highest dose often 46.1 µM); calls by dose curve; further: actives are rising curves; nearly all actives have a fitted effect of over 50% in size
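Read-out: OD600 growth recovery of NS1-expressing budding yeast. Cells grown overnight at 30C in -URA glucose medium, washed, resuspended and diluted 1:100 in 2% galactose assay medium, pH 6.0. Same strain lacking NS1 served as positive control.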
Cycloheximide cs: Cycloheximide Counterscreen for Small Molecule Inhibitors of Shiga Toxin. cell reporter, cycloheximide protein synthesis inhibition counterscreen. max response, %. 12% of 300,000 active. AID 2314, 2010; in the data active means max response mostly above about 13%, no sharp cut-off; inactive means mostly below about 14%; further: read at 38.3 µM for the half of the compounds with a filed dose
LmPK inh: qHTS Assay for Inhibitors of Leishmania Mexicana Pyruvate Kinase (LmPK); Q27686; purified LmPK, Kinase-Glo ATP luminescence, 1 h; AID 1721, 2009; Potency, µM (titrated, usually from 57.5 µM), hits mostly inhibitors; 0.37% of 290,000 active
Target sequence (Q27686 whole entry, looked up): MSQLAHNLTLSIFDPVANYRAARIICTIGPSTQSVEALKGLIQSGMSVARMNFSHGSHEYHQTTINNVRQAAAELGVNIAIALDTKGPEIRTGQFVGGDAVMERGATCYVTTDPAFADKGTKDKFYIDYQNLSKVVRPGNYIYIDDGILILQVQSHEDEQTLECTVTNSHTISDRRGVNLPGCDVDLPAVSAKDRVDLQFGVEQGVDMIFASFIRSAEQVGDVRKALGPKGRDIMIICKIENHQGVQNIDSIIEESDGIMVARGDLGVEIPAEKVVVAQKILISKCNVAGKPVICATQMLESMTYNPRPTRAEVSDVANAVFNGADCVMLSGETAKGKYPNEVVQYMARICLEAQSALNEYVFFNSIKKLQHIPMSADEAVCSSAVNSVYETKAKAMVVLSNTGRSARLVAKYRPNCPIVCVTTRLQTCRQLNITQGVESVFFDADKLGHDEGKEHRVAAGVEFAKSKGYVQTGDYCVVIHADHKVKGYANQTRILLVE
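Screened at intermediate enzyme activity to detect both inhibitors and activators: LmPK at 0.1 nM, with a 0.5 nM enzyme column as activation reference. PEP 0.5 mM, ADP 0.1 mM; ATP detected by luminescence after 1 h.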
Each line names hits and unclear results; the compound was inactive in the other large screens. Unless noted, the call rests on the fitted dose curve; in most records, active means well fitted curve in the direction sought with a large enough effect; inconclusive means small, poorly fitted or top-dose-only effect, or another doubt; inactive means no such curve, though single readings can be large; an effect the other way counts as inactive or inconclusive.

COCCC(=O)N1CCc2ccc(NC(=O)c3ccc(C(F)(F)F)cc3)cc2C1	Shiga toxin inh 26
COCCNC(=O)/C(C#N)=C/C=C/c1ccccc1	Cycloheximide cs 17 (no result: NS1 function inh)
C=CCNc1cnn(-c2ccccc2)c(=O)c1Cl	Cycloheximide cs 18
Cc1nc2ccc(NC(=O)c3sccc3C)cc2s1	Shiga toxin inh 64, Cycloheximide cs 64
COc1cc(C(=O)NCCCC2CCCC2)ccc1OC1CCN(C(C)=O)CC1	none
COc1ccc(-c2nnc(SCCOc3cccc(C)c3)n2N)cc1	none
O=C(Nc1ccc2c(c1)OCO2)N1CCN(c2ccccc2)CC1	none
Cc1ccc(Cl)c2c1=NC(=O)C=2c1[nH]c(=S)[nH]c1O	FBPA Giardia inh inconclusive (no result: NS1 function inh)
COc1cccc(N2C(=O)CC(N3CCc4ccccc43)C2=O)c1 (stereo not given)	Shiga toxin inh 35, Cycloheximide cs 24
CC(NC(=O)CSc1ncccc1C(=O)O)C1CC2CCC1C2 (stereo not given)	none
Cc1cc(-c2nnc(SCC(=O)Nc3nccs3)o2)no1	Shiga toxin inh 43, NS1 function inh inconclusive, Cycloheximide cs 20
CCc1sc(C(=O)Nc2ccc(NC(C)=O)cc2)cc1C	none
COc1ccccc1CN1CC[C@@]2(CCCN(S(C)(=O)=O)C2)C1	none (no result: Shiga toxin inh, NS1 function inh, Cycloheximide cs, LmPK inh)
COc1ccc(-c2cc(CC3(C(=O)O)CCN(C(=O)OC(C)(C)C)CC3)on2)c(OC)c1	none
CCc1cccc(NC(=O)Nc2ccc3c(c2)OCO3)c1	Shiga toxin inh 47, Cycloheximide cs 29
CC1CCCN(Cc2nc(Cc3ccccc3Cl)no2)C1 (stereo not given)	Shiga toxin inh 38, Cycloheximide cs 23
O=C(CSc1ccsc1[N+](=O)[O-])Nc1cccc(F)c1	Cycloheximide cs 21 (no result: NS1 function inh)
N/C(=N\OC(=O)COc1ccc(Cl)cc1Cl)c1ccncc1	Shiga toxin inh 84.9, Cycloheximide cs 43.3
Cc1ccc(C)c(NC(=O)C2CCCN(S(=O)(=O)c3cccnc3)C2)c1 (stereo not given)	none (no result: FBPA Giardia inh)
COc1ccc(-c2csc(C)n2)cc1Br	Shiga toxin inh 74.5, Cycloheximide cs 35.2 (no result: NS1 function inh)
COCc1nc2ccccc2n1Cc1ccccc1	Cycloheximide cs 20.3
O=Cc1cc(CCC(=O)O)ccc1O	none
COc1ccc(C2=NN3C(C2)c2ccccc2OC32C(=O)N(C)c3ccccc32)cc1 (stereo not given)	Shiga toxin inh 109, Cycloheximide cs 62
CCc1nnc(NC(=O)CSC(=S)N2CCOCC2)s1	FBPA Giardia inh inconclusive
CCC1CCCCN1C(=O)CSc1nnc(-c2ccc3c(c2)OCCO3)o1 (stereo not given)	Cycloheximide cs 27
O=C(NCc1ccccc1F)c1ccc2c(c1)OCCO2	Cycloheximide cs 23 (no result: Shiga toxin inh)
CCCC[C@H]1CCCO[C@@](C(=O)NCc2cc(C)n(C)n2)(C(F)(F)F)C1	none (no result: NS1 function inh, LmPK inh)
Nc1c(C(=O)c2ccccc2)oc2ccc(Br)cc12	Shiga toxin inh 83, Cycloheximide cs 28
O=C(CC(=O)c1ccccc1)Nc1ccccc1C(F)(F)F	Cycloheximide cs 32
Nc1sc2c(c1C(=O)c1ccc(Cl)cc1)CCCC2	none (no result: NS1 function inh, LmPK inh)
Clc1ccc(-c2cc(C3CCNCC3)[nH]n2)cc1	none (no result: NS1 function inh)
COc1ccccc1C(=O)N(CCC1CCCN1C)c1nc2ccccc2s1 (stereo not given)	Cycloheximide cs 26
CCOC(=O)CCNC(=O)N1CCCC(N(C)CCc2ccccc2)C1 (stereo not given)	none
O=C(CCC(=O)N(CC(=O)NC1CCCCC1)Cc1cccs1)Nc1ccccn1	none (no result: NS1 function inh)
Nc1nonc1C(=O)N/N=C/c1ccc(-c2cccc(C(=O)O)c2)o1	Shiga toxin inh 51, Cycloheximide cs 29 (no result: NS1 function inh)
CC(C)CN1CCNC(=O)C1CC(=O)NCc1cnn(-c2cccc(F)c2)c1 (stereo not given)	FBPA Giardia inh inconclusive
O=C(NCCCO)c1cc2c(cn1)[nH]c1ccccc12	Cycloheximide cs 26.8
CC(C)CNCCc1ccccn1	none (no result: Shiga toxin inh, FBPA Giardia inh, Cycloheximide cs, LmPK inh)
COc1ccc(C2=Nn3c(nnc3-c3cccc(OC)c3)SC2)cc1	none (no result: NS1 function inh, LmPK inh)
Cc1ccccc1CNCCCSc1ncccn1	none
CC[C@H](C)[C@H](NC(=O)CNC(=O)[C@H](CC(C)C)NC(=O)[C@H](CC(C)C)NC(=O)[C@H](CCC(N)=O)NC(=O)[C@H](CCC(N)=O)NC(=O)[C@H](CC(=O)O)NC(=O)[C@H](CCCCN)NC(=O)[C@H](CC(C)C)NC(=O)[C@H](Cc1ccc(O)cc1)NC(=O)[C@H](CCCNC(=N)N)NC(=O)[C@H](CCC(=O)O)NC(=O)[C@@H](NC(=O)[C@H](C)NC(=O)[C@H](CC(C)C)NC(=O)[C@@H](NC(=O)[C@@H](N)CCCNC(=N)N)[C@@H](C)CC)C(C)C)C(=O)N[C@@H](Cc1c[nH]c2ccccc12)C(=O)NCC(=O)N[C@@H](CS)C(=O)N[C@@H](CO)C(=O)O	none (no result: NS1 function inh, LmPK inh)
CCN(CC)CCn1c(NC(=O)c2ccc(Cl)cc2)nc2ccccc21	Cycloheximide cs 18.7
CCOc1ccc(-c2csc(NNC3=NCCCCC3)n2)cc1	FBPA Giardia inh inconclusive, Cycloheximide cs 16 (no result: NS1 function inh)
CC(=O)c1cccc(NC(=O)c2ccc(OC3CSC3)cc2)c1	none (no result: NS1 function inh)
Cc1ccsc1/C=N/NC(=O)c1sccc1C	Shiga toxin inh 95, Cycloheximide cs 53, LmPK inh inconclusive
Cc1cc(NC(=O)Nc2cccc(Cl)c2)n(-c2ccccc2)n1	none
O=C(NCc1ccc(F)cc1)c1cnccn1	Cycloheximide cs 10
COc1ccc2nc(NC(=O)CSc3nc4ccccc4o3)sc2c1	Shiga toxin inh 134, NS1 function inh inconclusive, Cycloheximide cs 40
Cc1ccc(-c2noc(C3CCCN(C(=O)c4c(F)cccc4F)C3)n2)cc1 (stereo not given)	none
O=C(Nc1ccc2ccccc2n1)C1CCCCC1	Cycloheximide cs 73
Cc1ccccc1NC(=O)N1c2ccccc2CC1C (stereo not given)	none
COc1cccc(/C=N/NC(=O)c2[nH]c(C)c(C(=O)N/N=C/c3cccc(OC)c3O)c2C)c1O	FBPA Giardia inh inconclusive, Cycloheximide cs 40
Cc1ccc(C2=NO[C@@](CC(=O)O)(C(=O)Nc3ccc4c(c3)OCCO4)C2)cc1	Shiga toxin inh 117, Cycloheximide cs 129
Nc1ccn(Cc2cccc(F)c2)n1	none
COc1ccc(CN2CCCN(C)CC2)c(OC)c1C	FBPA Giardia inh inconclusive
Cc1ccccc1Oc1cc(-n2ncc(Cl)c(Cl)c2=O)ncn1	Cycloheximide cs 14
CCOC(=O)N1CCN(C(=O)C2CCCN(c3nc4ccc(OCC)cc4s3)C2)CC1 (stereo not given)	Shiga toxin inh 29.9
NC(=O)[C@@H]1CCCN1C(=O)c1cc(COc2ccc(F)cc2F)on1	none (no result: FBPA Giardia inh)
O=c1c(-c2ccc(F)cc2)nc2cnc(Oc3ccccc3)nc2n1C[C@H]1CCCO1	none (no result: Shiga toxin inh, NS1 function inh, Cycloheximide cs, LmPK inh)
O=C(c1ccco1)[C@@H]1[C@@H]2C(=O)N(c3ccccc3)C(=O)[C@@H]2C2c3ccccc3C=CN21 (stereo not given in full)	NS1 function inh inconclusive
CCC(C)c1ccccc1N=Cc1ccc2c(c1)OCO2 (stereo not given)	none
Cc1cc(C(=O)NNC(=O)Nc2ccccc2)no1	none
O=C1CC(c2ccccc2Cl)=NN(c2ncnc3ccccc23)C1=O	Shiga toxin inh 94, FBPA Giardia inh inconclusive, Cycloheximide cs 41 (no result: NS1 function inh)
CCn1c(CNC(=O)c2ccccc2Cl)cc2ccccc21	none
C[C@]12C=CC(=O)C=C1CC[C@@H]1[C@@H]2C(=O)C[C@@]2(C)[C@H]1CC[C@]2(O)C(=O)COC(=O)CCC(=O)O	none
Cc1ccc(S(=O)(=O)OCC(=O)O)cc1	none (no result: Shiga toxin inh, FBPA Giardia inh, Cycloheximide cs, LmPK inh)
Cc1ccccc1NC(=O)Nc1cc(S(N)(=O)=O)ccc1C	NS1 function inh inconclusive (no result: FBPA Giardia inh)
CC(C)(C)OC(=O)N1CCC(c2c(C(=O)NCC3CCN(C4CCCC4)C3)cnn2-c2cccc(Cl)c2)CC1 (stereo not given)	none

High-throughput results deposited in PubChem BioAssay by National Center for Advancing Translational Sciences (NCATS).
